The record followed here is PubChem BioAssay (EPA / NIEHS).

Inconclusive results are not listed. More than one record can exist for a structure, and the calls need not agree. The source made the active and inactive calls. Rule for the calls, unless noted: active = hit-call score of the fitted dose curve at least 0.9, where 1 is the maximum; inactive = score below 0.9.

Experiment [1] is described as follows: ATG_PPRE_CIS: Attagene CIS-FACTORIAL HepG2 Assay for human Peroxisome Proliferator-activated Response Element (PPRE) (AID 2282958). Particulars: HepG2 PPRE cis-element reporter, Attagene transcription factor profiling; actives raise or lower the signal. In a few lines:
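HepG2 cells transiently transfected with multiplexed cis-element reporter units measure endogenous transcription factor activity. After 24 h compound exposure, reporter mRNA is quantified by RT-PCR, 6-FAM labeling, HpaI digestion and capillary electrophoresis; bidirectional fits are made against DMSO baseline.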

A short description of experiment [2]: ATG_RORE_CIS: Attagene CIS-FACTORIAL HepG2 Assay for human RAR-related Orphan Receptor Element (RORE) (AID 2282959). Particulars: HepG2 Attagene cis-factorial RORE reporter, mRNA; actives raise or lower the signal. In a few lines:
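HepG2 cells transiently transfected with multiple cis-element reporter transcription units, exposed to chemical for 24 h. Reporter mRNA quantified by RT-PCR, 6-FAM primer-extension labeling, HpaI digestion and capillary electrophoresis; bidirectional fit versus DMSO baseline.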

Experiment [3] can be described thus: ATG_Sox_CIS: Attagene CIS-FACTORIAL HepG2 Assay for human SRY-box transcription factor (SOX) (AID 2282960). Particulars: HepG2 Attagene cis-factorial SOX reporter, mRNA; actives raise or lower the signal. In a few lines: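 HepG2 cells transiently transfected with cis-element-driven multiple reporter transcription units, dosed 24 h; reporter mRNA measured by RT-PCR, FAM labelling, HpaI digestion and capillary electrophoresis. Bidirectional fit versus DMSO baseline.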

The target in experiment [4] is Transcription factor Sp1 (Homo sapiens) (UniProt P08047). As to the kind of experiment: ATG_Sp1_CIS: Attagene CIS-FACTORIAL HepG2 Assay for human Specificity Protein 1 (Sp1) (AID 2282961). Particulars: HepG2 Sp1 cis-reporter transcription, actives raise or lower the signal. The procedure, abridged: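 HepG2 cells transiently transfected with multiple reporter transcription units driven by cis-regulatory elements; Sp1-responsive reporter mRNA measured 24 h after dosing by RT-PCR and capillary electrophoresis fluorescence, fitted bidirectionally against DMSO baseline.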

Experiment [5] can be described thus: ATG_SREBP_CIS: Attagene CIS-FACTORIAL HepG2 Assay for human Sterol Regulatory Element Binding (SREBP) (AID 2282962). Particulars: HepG2 Attagene cis-factorial SREBP reporter, mRNA; actives raise or lower the signal. In a few lines: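 mRNA induction of transfected cis-promoter reporters in HepG2 cells, 24 h post-dose. Detection: RT-PCR with 6-FAM-labelled products, HpaI digest, capillary electrophoresis. DMSO served as negative control and baseline.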

In experiment [6] the target is Signal transducer and activator of transcription 3 (Homo sapiens) (UniProt P40763). As to the kind of experiment: ATG_STAT3_CIS: Attagene CIS-FACTORIAL HepG2 Assay for human Signal Transducer and Activator of Transcription 3 (STAT3) (AID 2282963). Conditions: HepG2, Attagene cis-factorial STAT3 reporter transcription; actives raise or lower the signal. In a few lines:
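HepG2 cells transiently transfected with multiple cis-element-driven reporter units report endogenous transcription factor activity. After 24 h compound exposure, reporter mRNA is measured by RT-PCR, 6-FAM labelling, HpaI digestion and capillary electrophoresis. Fitted bidirectionally versus DMSO.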

A short description of experiment [7]: ATG_TA_CIS: Attagene CIS-FACTORIAL HepG2 Assay for human TA Basal Promoter (AID 2282964). Conditions: HepG2 Attagene CIS-factorial TA basal promoter reporter; actives raise or lower the signal. The procedure, abridged:
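Background internal-marker endpoint from a 52-component HepG2 cis-reporter panel. Cells treated 24 h; reporter transcripts quantified via RT-PCR and CE fluorescence against DMSO baseline.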

Experiment [8] is described as follows: ATG_TCF_b_cat_CIS: Attagene CIS-FACTORIAL HepG2 Assay for human T-Cell-Factor with beta-catenin (TCF/b-cat) (AID 2282965). Particulars: HepG2 TCF/beta-catenin cis-reporter transcription, actives raise or lower the signal. The procedure, abridged:
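HepG2 cells transiently transfected with cis-promoter-driven multiplexed reporter units; reporter mRNA measured 24 h after dosing by RT-PCR, FAM labelling, HpaI digestion and capillary electrophoresis. Bidirectional fitting relative to DMSO baseline.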

Experiment [9] is described as follows: ATG_TAL_CIS: Attagene CIS-FACTORIAL HepG2 Assay for human TAL Basal Promoter (AID 2282966).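 Note: background control endpoint measuring basal TAL promoter reporter mRNA not a specific factor.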 Conditions: HepG2 Attagene cis-factorial TAL promoter reporter; actives raise or lower the signal. In a few lines: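 HepG2 cells were transiently transfected with promoter-driven multiplexed reporter units and dosed for 24 h. Reporter mRNA was measured by RT-PCR with capillary electrophoresis fluorescence; bidirectional fits used DMSO as baseline, serving as a background control.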

Experiment [10] in a line: ATG_TGFb_CIS: Attagene CIS-FACTORIAL HepG2 Assay for human Transforming Growth Factor (TGF) (AID 2282967). Particulars: HepG2 Attagene CIS TGFb reporter, mRNA transcription; actives raise or lower the signal. In a few lines:
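Liver HepG2 line, cis-factorial reporter panel, 24 h dosing. Quantitation: RT-PCR products labeled with 6-FAM, cut with HpaI, resolved by capillary electrophoresis; DMSO-referenced bidirectional analysis.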

Experiment [11] in a line: ATG_VDRE_CIS: Attagene CIS-FACTORIAL HepG2 Assay for human Vitamin D Receptor Element (VDRE) (AID 2282968). Particulars: HepG2 VDRE cis-reporter transcription, actives raise or lower the signal. The procedure, abridged:
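Transiently transfected HepG2 cells carrying cis-regulated reporter transcription units were exposed for 24 h. Reporter mRNA was measured by RT-PCR with fluorescent labelling and capillary electrophoresis, and fitted in both directions against DMSO.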

In experiment [12] the target is Nuclear receptor subfamily 1 group I member 3 (Homo sapiens) (UniProt Q14994). As to the kind of experiment: ATG_CAR_TRANS: Attagene TRANS-FACTORIAL HepG2 Assay for human Constitutive Androstane Receptor (CAR) (AID 2282969; active = hit-call score of the fitted dose curve at least 0.9, where 1 is the maximum;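 note: activators raise reporter mRNA above DMSO so AC50 marks induction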). Conditions: HepG2 Attagene TRANS-FACTORIAL CAR reporter. The procedure, abridged:
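HepG2 cells transiently transfected with GAL4-UAS reporter units; TRANS format reads activity of exogenous chimeric NR-Gal4 protein. After 24 h dosing, reporter mRNA quantified by RT-PCR, 6-FAM labelling and capillary electrophoresis; gain of signal fitted against DMSO.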

Experiment [13] addresses Estrogen receptor (Homo sapiens) (UniProt P03372). The experiment can be described thus: ATG_ERa_TRANS: Attagene TRANS-FACTORIAL HepG2 Assay for human Estrogen Receptor alpha (ERa) (AID 2282970; active = hit-call score of the fitted dose curve at least 0.9, where 1 is the maximum). Particulars: HepG2 Attagene TRANS ERa GAL4 reporter, mRNA. The procedure, abridged: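 HepG2 cells transiently transfected with multiplexed GAL4-UAS reporter units; ERa activity read via exogenous chimeric NR-Gal4 protein. After 24 hour compound exposure, reporter mRNA measured by RT-PCR with 6-FAM labelling and capillary electrophoresis; gain-of-signal fitted relative to DMSO.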

Experiment [14] addresses X-box-binding protein 1 (Homo sapiens) (UniProt P17861). As to the kind of experiment: ATG_Xbp1_CIS: Attagene CIS-FACTORIAL HepG2 Assay for human X-box Binding Protein 1 (XBP1) (AID 2282972). Particulars: HepG2 XBP1 cis-element reporter, Attagene multiplex; actives raise or lower the signal. The procedure, abridged:
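Fluorescence-labelled cDNA fragments from reporter transcripts, separated by capillary electrophoresis, give the signal. Source: HepG2 cells transfected with promoter-driven reporter units, harvested 24 h post-dose. DMSO served as reference for bidirectional curve fitting.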

Experiment [15] concerns the target Estrogen-related receptor gamma (Homo sapiens) (UniProt P62508). The experiment can be described thus: ATG_ERRg_TRANS: Attagene TRANS-FACTORIAL HepG2 Assay for human Estrogen-Related Receptor gamma (ERRg) (AID 2282977; active = hit-call score of the fitted dose curve at least 0.9, where 1 is the maximum;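 note: hits increase reporter signal over DMSO so potencies reflect activators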). Particulars: HepG2 Attagene TRANS reporter, ERRg transactivation. In a few lines:
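HepG2 cells transiently transfected with multiplexed GAL4-UAS reporter units driven by chimeric NR-Gal4 proteins; 24 h exposure. Reporter mRNA quantified by RT-PCR, fluorescent labelling, HpaI digestion and capillary electrophoresis; gain of signal vs DMSO.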

The nature of experiment [16]: ATG_M_19_TRANS: Attagene TRANS-FACTORIAL HepG2 Assay for M19 Transcription Factor (Internal Marker) (AID 2282974; active = hit-call score of the fitted dose curve at least 0.9, where 1 is the maximum). Conditions: HepG2 Attagene TRANS-FACTORIAL M19 internal marker reporter. The procedure, abridged: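 HepG2 cells transiently transfected with multiple GAL4-UAS reporter transcription units were exposed to chemicals for 24 h. Reporter mRNA was read by RT-PCR, 6-FAM primer extension, HpaI digestion and capillary electrophoresis; gain of signal fitted relative to DMSO.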

The nature of experiment [17]: ATG_GAL4_TRANS: Attagene TRANS-FACTORIAL HepG2 Assay for GAL4 (Internal Marker) (AID 2282976; active = hit-call score of the fitted dose curve at least 0.9, where 1 is the maximum). Conditions: HepG2 Attagene TRANS GAL4 internal marker reporter. In a few lines: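 HepG2 cells transiently transfected with multiplexed GAL4-UAS reporter constructs were dosed for 24 h. Reporter mRNA was measured by RT-PCR, 6-FAM primer extension, HpaI digestion and capillary electrophoresis, and gain of signal was fitted relative to DMSO.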

The target in experiment [18] is Bile acid receptor (Homo sapiens) (UniProt Q96RI1). The experiment can be described thus: ATG_FXR_TRANS: Attagene TRANS-FACTORIAL HepG2 Assay for Farnesoid X Receptor (FXR) (AID 2282979; active = hit-call score of the fitted dose curve at least 0.9, where 1 is the maximum;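 note: hits raise reporter mRNA above DMSO so AC50 marks FXR activation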). Particulars: HepG2 Attagene TRANS FXR-GAL4 reporter transcription. In a few lines: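 HepG2 cells transiently transfected with reporter constructs in which a chimeric FXR-GAL4 protein drives a GAL4-UAS reporter; 24 h compound exposure. Reporter mRNA measured by RT-PCR, FAM labelling, HpaI digestion and capillary electrophoresis; gain-of-signal versus DMSO.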

Experiment [19] concerns the target Steroid hormone receptor ERR1 (Homo sapiens) (UniProt P11474). As to the kind of experiment: ATG_ERRa_TRANS: Attagene TRANS-FACTORIAL HepG2 Assay for human Estrogen-Related Receptor alpha (ERRa) (AID 2282971; active = hit-call score of the fitted dose curve at least 0.9, where 1 is the maximum). Particulars: HepG2 Attagene TRANS reporter, ERRa transactivation. In a few lines:
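HepG2 cells transiently transfected with multiplexed GAL4-UAS reporter units reading chimeric ERRa-Gal4 activity; 24 h compound exposure. Reporter mRNA measured by RT-PCR, 6-FAM labelling, HpaI digest and capillary electrophoresis; gain of signal fitted versus DMSO baseline.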

In experiment [20] the target is Glucocorticoid receptor (Homo sapiens) (UniProt P04150). The experiment can be described thus: ATG_GR_TRANS: Attagene TRANS-FACTORIAL HepG2 Assay for human Glucocorticoid Receptor (GR) (AID 2282978; active = hit-call score of the fitted dose curve at least 0.9, where 1 is the maximum;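 note: activators score as hits since higher reporter transcript over DMSO is fitted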). Conditions: HepG2 Attagene TRANS GR reporter, mRNA transcription. In a few lines: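 HepG2 cells transiently transfected with multiplexed reporter units in which chimeric NR-GAL4 proteins drive GAL4-UAS reporters; 24 h compound exposure. Reporter mRNA measured by RT-PCR, 6-FAM labelling, HpaI digestion and capillary electrophoresis; gain-of-signal fitted versus DMSO.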
Sequence of Glucocorticoid receptor (Homo sapiens) (P04150 whole entry, looked up, the tested form may be a part): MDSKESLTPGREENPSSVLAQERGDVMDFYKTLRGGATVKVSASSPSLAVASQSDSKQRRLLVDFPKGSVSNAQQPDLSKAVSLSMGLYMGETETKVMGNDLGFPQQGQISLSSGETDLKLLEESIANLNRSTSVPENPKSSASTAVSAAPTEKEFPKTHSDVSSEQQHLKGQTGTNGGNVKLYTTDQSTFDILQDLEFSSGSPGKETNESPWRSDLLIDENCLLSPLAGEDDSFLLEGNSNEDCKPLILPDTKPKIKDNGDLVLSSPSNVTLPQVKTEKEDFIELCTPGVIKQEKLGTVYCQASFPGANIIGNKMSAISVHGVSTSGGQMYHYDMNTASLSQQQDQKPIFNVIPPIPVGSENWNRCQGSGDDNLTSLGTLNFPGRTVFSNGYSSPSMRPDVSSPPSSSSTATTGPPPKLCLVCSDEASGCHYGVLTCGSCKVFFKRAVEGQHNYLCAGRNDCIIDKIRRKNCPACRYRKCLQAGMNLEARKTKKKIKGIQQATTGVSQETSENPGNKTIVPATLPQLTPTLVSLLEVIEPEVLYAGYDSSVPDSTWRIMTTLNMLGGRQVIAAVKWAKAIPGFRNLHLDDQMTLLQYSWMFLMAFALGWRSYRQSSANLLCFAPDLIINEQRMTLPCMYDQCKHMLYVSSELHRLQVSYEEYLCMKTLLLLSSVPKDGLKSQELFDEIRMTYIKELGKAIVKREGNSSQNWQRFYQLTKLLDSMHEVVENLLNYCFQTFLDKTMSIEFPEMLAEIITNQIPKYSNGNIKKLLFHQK

Sequence of Nuclear receptor subfamily 1 group I member 3 (Homo sapiens) (Q14994 whole entry, looked up, the tested form may be a part): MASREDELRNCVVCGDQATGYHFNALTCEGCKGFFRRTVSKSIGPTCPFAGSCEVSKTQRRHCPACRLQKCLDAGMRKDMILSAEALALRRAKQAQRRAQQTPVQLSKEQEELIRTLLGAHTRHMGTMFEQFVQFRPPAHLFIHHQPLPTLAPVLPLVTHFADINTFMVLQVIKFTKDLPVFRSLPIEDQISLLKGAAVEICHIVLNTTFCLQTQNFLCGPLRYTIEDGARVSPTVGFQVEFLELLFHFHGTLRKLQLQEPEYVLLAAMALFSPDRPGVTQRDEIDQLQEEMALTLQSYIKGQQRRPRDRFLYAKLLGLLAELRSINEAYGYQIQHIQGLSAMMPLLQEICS
Sequence of Estrogen receptor (Homo sapiens) (P03372 whole entry, looked up, the tested form may be a part): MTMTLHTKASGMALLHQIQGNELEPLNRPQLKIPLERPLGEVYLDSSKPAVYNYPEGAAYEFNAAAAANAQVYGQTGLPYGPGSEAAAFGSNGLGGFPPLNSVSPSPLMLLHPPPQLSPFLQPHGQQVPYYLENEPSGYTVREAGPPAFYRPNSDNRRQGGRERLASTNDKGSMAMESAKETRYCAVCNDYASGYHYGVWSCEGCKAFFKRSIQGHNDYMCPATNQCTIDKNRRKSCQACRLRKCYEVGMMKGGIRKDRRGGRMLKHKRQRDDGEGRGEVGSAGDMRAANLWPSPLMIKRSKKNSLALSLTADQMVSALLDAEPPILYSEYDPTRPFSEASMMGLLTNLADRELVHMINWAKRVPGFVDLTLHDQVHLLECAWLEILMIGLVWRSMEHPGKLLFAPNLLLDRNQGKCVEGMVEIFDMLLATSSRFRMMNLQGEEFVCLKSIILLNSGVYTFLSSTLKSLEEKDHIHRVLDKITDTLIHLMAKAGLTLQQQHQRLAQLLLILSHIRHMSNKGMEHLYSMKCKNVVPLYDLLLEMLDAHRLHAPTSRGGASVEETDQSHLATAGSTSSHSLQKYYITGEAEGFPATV
Sequence of X-box-binding protein 1 (Homo sapiens) (P17861 whole entry, looked up, the tested form may be a part): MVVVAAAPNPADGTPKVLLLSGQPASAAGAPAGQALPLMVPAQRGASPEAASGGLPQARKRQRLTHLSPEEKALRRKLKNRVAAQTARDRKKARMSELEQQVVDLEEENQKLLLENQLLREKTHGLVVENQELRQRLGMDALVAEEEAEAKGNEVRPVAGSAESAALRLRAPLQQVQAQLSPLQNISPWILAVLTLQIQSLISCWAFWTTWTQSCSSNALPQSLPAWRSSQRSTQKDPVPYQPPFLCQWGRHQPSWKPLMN
Sequence of Signal transducer and activator of transcription 3 (Homo sapiens) (P40763 whole entry, looked up): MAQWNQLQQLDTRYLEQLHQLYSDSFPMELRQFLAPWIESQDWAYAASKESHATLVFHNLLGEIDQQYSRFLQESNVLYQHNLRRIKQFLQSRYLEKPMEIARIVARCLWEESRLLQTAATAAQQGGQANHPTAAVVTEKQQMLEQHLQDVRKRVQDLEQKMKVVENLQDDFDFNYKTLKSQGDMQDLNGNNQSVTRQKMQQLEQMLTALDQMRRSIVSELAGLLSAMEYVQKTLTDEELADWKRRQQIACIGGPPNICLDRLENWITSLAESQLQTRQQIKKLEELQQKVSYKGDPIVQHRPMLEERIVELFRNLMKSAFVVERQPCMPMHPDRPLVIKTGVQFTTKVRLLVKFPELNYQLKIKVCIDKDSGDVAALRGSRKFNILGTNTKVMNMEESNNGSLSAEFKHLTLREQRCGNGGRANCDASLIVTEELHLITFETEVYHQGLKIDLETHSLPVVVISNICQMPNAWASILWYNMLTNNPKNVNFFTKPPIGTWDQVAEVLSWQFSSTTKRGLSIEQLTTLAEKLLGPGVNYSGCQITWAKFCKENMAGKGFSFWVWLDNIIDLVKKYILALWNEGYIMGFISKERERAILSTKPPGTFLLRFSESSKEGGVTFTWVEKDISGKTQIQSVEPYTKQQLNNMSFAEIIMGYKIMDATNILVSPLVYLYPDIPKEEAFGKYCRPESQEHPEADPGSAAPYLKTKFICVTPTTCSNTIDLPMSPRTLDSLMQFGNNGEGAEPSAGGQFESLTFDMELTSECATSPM
Sequence of Bile acid receptor (Homo sapiens) (Q96RI1 whole entry, looked up, the tested form may be a part): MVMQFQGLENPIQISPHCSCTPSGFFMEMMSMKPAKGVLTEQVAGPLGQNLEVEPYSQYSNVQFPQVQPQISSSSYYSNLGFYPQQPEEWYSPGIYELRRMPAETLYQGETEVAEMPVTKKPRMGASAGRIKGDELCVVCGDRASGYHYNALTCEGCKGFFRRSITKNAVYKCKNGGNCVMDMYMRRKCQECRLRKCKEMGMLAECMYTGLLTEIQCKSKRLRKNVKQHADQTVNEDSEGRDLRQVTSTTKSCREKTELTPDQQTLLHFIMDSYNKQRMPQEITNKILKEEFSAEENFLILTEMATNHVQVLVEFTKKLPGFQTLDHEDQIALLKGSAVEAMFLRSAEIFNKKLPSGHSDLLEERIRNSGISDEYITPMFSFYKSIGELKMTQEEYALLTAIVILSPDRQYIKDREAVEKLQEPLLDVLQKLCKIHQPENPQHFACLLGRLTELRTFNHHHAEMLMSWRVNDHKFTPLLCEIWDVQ
Sequence of Transcription factor Sp1 (Homo sapiens) (P08047 whole entry, looked up): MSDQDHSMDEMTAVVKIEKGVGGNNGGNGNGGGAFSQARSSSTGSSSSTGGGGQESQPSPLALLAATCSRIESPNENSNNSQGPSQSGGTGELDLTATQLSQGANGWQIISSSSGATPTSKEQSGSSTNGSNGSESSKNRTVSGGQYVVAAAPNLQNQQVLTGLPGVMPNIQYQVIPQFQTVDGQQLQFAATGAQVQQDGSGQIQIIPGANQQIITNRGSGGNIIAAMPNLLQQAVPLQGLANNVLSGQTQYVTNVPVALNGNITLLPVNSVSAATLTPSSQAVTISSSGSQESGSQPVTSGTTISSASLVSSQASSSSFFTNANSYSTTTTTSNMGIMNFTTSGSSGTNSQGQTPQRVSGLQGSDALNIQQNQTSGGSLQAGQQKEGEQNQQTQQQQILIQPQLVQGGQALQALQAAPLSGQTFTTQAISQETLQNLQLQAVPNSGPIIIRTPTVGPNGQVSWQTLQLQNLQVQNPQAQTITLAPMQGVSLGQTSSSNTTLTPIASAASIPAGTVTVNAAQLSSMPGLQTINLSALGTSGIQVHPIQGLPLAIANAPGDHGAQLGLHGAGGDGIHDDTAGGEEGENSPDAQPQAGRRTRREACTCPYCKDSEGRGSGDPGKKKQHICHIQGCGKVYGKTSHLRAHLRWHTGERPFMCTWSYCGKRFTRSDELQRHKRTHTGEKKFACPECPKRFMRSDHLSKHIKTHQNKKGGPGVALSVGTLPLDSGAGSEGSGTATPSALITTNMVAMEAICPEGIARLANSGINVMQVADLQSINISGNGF
Sequence of Estrogen-related receptor gamma (Homo sapiens) (P62508 whole entry, looked up, the tested form may be a part): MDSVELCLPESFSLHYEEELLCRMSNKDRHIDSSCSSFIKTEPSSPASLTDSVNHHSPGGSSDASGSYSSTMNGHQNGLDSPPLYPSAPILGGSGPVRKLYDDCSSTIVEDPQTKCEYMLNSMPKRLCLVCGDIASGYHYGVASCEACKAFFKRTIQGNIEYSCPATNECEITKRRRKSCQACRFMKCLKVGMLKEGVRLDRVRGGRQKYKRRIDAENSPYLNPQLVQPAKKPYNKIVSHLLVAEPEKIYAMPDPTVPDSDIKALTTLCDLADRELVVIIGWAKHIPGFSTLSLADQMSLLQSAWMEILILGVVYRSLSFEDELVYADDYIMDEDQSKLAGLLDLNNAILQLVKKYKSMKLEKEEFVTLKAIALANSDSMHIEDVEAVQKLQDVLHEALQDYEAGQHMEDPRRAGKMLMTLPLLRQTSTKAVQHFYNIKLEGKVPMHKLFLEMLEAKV
Sequence of Steroid hormone receptor ERR1 (Homo sapiens) (P11474 whole entry, looked up, the tested form may be a part): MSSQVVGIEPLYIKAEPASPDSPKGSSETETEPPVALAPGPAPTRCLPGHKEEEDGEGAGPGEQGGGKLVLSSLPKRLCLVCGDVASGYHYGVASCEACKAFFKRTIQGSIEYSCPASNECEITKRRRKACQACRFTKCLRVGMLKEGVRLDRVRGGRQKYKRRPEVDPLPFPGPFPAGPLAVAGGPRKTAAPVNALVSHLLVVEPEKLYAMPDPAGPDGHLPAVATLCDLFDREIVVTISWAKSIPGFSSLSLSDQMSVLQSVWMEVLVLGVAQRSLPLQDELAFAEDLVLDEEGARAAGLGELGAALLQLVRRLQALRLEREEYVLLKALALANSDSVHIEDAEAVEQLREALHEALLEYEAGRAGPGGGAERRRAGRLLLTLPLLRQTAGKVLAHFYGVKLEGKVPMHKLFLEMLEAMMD

On to `OCc1ccco1`, for which the result in [1], in experiment [2], in [3], in experiment [4], in experiment [5] and in experiment [6] was inactive. Further, the outcome in [7], in experiment [8], in experiment [9], in experiment [10], in experiment [11] and in experiment [12] was inactive. Further, the outcome in experiment [13], in experiment [14] and in experiment [15] was inactive.
A word on the AC50: it is the concentration giving half of the maximal activity seen. For `CCOP(=S)(OCC)Oc1ccc(S(C)=O)cc1` (stereo not drawn), the molecule was called inactive in experiment [1], in experiment [2], in experiment [3], in [4], in experiment [5] and in [6]. Further, the outcome in experiment [7], in experiment [8], in experiment [9], in experiment [10], in [12] and in [13] was inactive. In addition, the outcome in [14], in experiment [16] and in [15] was inactive. In experiment [11], the AC50 was 31.2 µM (active).
Consider `O=C(O)C(F)(F)C(F)(F)C(F)(F)C(F)(F)C(F)(F)C(F)(F)F`, for which the AC50 in [1] is 63.7 µM (active). Further, the outcome in experiment [1], in experiment [2], in [3], in experiment [4], in experiment [5] and in experiment [8] was inactive. In addition, the molecule was classed as inactive in [10], in experiment [11], in experiment [14], in [16], in experiment [17] and in experiment [18].
On to `BrCCBr`, for which the molecule was called inactive in experiment [1], in [2], in experiment [3], in experiment [4], in experiment [5] and in experiment [6]. The result in experiment [7], in [8], in [9], in [10], in experiment [11] and in experiment [12] was inactive. Moreover, the call in experiment [19], in experiment [14], in experiment [16], in experiment [17], in [15] and in [20] was inactive. Also, the concentration at half-maximal activity (AC50) in [13] is 27.5 µM (active).
